Data on 37 molecules can be found in ChEMBL document CHEMBL3433997, “St. Jude Leishmania screening dataset” (2016).

Holding throughout (assay type): functional
In experiment [1] the target is Solute carrier family 2, facilitated glucose transporter member 1 (Homo sapiens) (UniProt P11166). The experiment is described as follows: ST_JUDE_LEISH: Cytotoxicity at 2uM final concentration against transgenic Leishmania Mexicana promastigotes LmGLUT1 that are glucose transport deficient and complemented with the human glucose transporter GLUT1. Activity is measured by DNA content using SYBR green in vitro.
Sequence of Solute carrier family 2, facilitated glucose transporter member 1 (Homo sapiens) (P11166 whole entry): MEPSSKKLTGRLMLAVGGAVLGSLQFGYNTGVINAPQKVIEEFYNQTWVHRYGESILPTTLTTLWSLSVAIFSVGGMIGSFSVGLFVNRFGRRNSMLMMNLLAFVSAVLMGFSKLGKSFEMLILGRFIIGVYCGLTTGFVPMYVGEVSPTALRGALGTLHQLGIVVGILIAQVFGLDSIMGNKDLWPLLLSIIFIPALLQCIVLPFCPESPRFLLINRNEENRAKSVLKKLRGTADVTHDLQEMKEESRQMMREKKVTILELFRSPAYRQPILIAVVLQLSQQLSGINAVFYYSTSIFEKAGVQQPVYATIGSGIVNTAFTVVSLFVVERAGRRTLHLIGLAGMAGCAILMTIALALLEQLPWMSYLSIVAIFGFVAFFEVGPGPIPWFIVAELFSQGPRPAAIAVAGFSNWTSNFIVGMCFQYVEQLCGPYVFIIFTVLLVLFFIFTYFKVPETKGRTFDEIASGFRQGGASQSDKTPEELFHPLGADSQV

In experiment [2] the target is Hexose transporter 1 (Plasmodium falciparum) (UniProt O97467). In words: ST_JUDE_LEISH: Cytotoxicity at 2uM final concentration against transgenic Leishmania Mexicana promastigotes LmPfHT that are glucose transport deficient and complemented with the Plasmodium falciparum hexose transporter. Activity is measured by DNA content using SYBR green in vitro.
The target of experiment [3] is Glucose transporter (Leishmania mexicana) (UniProt O61059). The experiment is described as follows: ST_JUDE_LEISH: Cytotoxicity at 2uM final concentration against transgenic Leishmania Mexicana promastigotes LmGT2 that are glucose transport deficient and complemented with the L. Mexicana glucose transporter 2. Activity is measured by DNA content using SYBR green in vitro.

One may read the inhibition as the change of the read-out against control, counted positive when it falls.

For the molecule `Clc1ccc(OCCC2CCN(CCCCCCCN3CCC(CCOc4ccc(Cl)c(Cl)c4)CC3)CC2)cc1Cl`, the inhibition came to 9.59% in experiment [1], 11.4% in experiment [2] and 3.47% in experiment [3].

For the molecule `CCOC(=O)CCCc1cc(NC2CCN(C)CC2)nc(Nc2ccc(C)cc2)n1`, the inhibition in experiment [1] was -2.45%; in experiment [2] it was 0.71%; in experiment [3], -2.59%.

In the case of `Cc1cccc2nc(-c3cccc(-c4cccc(NC(=O)c5ccc(=O)[nH]n5)c4)c3)[nH]c12`, the inhibition in experiment [1] worked out at 5.27%; in experiment [2], 1.34%; in experiment [3], 2.2%.

Take `Cc1cc(N2CCC(N(C)C)C2)nc(Nc2ccc(Cl)cc2)n1` (stereo unspecified): the inhibition in experiment [1] worked out at 4.11%; in experiment [2], 3.16%; in experiment [3], 4.87%.

Take `CC(C)[C@H](NC(=O)c1ccc(O)c(-c2cccc(C(F)(F)F)c2)c1)C(=O)NC1CCCc2ccccc21` (stereo partly specified): the inhibition in experiment [1] is 3.9%; in experiment [2], 2.89%; in experiment [3] it was 0.81%.

With `COCCCNC(=O)[C@H]1CNCCN1C(=O)c1ccccc1`, the inhibition in experiment [1] was 1%; in experiment [2], 0.97%; in experiment [3], 3.67%.

Consider `COc1ccc2ncc(F)c(CCN3CCC(NCc4cc(OC)c5c(c4)OCCO5)CC3)c2n1`, for which the inhibition was 7.06% in experiment [1], 6.92% in experiment [2] and 1.31% in experiment [3].

On to `NC1CCN(CCNCc2cccc(-c3ccc(-c4nc5cc(F)ccc5[nH]4)cc3)c2)C1` (stereo unspecified), for which the results for the inhibition in experiment [1], in experiment [2] and in experiment [3] were 7.06%, 11.1% and 6.13%, respectively.

`O=C(Nc1cccc(CN2CCCN(Cc3ccsc3)CC2)c1)c1ccc(Cl)c(Cl)c1`: the inhibition in experiment [1] was 4.04%; in experiment [2], 2.57%; in experiment [3], -2.87%.

Consider `CCOc1ccc2c(=NN=Cc3ccccc3OC)cc(C)[nH]c2c1`, for which the inhibition is 7.35% in experiment [1], 7.09% in experiment [2] and 6.71% in experiment [3].

As to `Cc1cc(F)ccc1Nc1nc(N(C)c2ccccc2)c2cc(OCCCN(C)C)ccc2n1`, the inhibition in experiment [1] is 2.53%; in experiment [2] it was 3.15%; in experiment [3], 4.25%.

Regarding `CN(C)CCCNc1ncnc2c1[nH]c1ccc(F)cc12`, the inhibition in experiment [1] stood at 7.06%; in experiment [2], 7.08%; in experiment [3], 7.71%.

As for `NC(=O)c1ccccc1OCC(=O)Nc1cccc(-c2ccc(-c3nc4ccccc4[nH]3)cc2)c1`, the inhibition in experiment [1] came to 8.01%; in experiment [2], 6.11%; in experiment [3] it was 2.43%.

`O=C(Nc1ccc(C(F)(F)F)cc1)N[C@H]1CCN(CCCCCNC(=O)C2CC2c2ccc(Cl)c(Cl)c2)C1` (stereo partly specified): the inhibition was determined as 3.36% in experiment [1], 2.73% in experiment [2] and 2.17% in experiment [3].

For the molecule `CS(=O)(=O)c1ccc(CNCc2cccc(-c3cccc(-c4nc5ccccc5[nH]4)c3)c2)cc1`, the inhibition in experiment [1] was 2.3%; in experiment [2] it was 0.28%; in experiment [3] it was -2.15%.

`CCCCCC1c2[nH]c3ccccc3c2CCN1C(=O)OCc1ccccc1` (stereo unspecified): the inhibition in experiment [1] was 7.38%; in experiment [2], 6.98%; in experiment [3], 7.22%.

Consider `Cc1ccc(Cc2cnc(CN3CCCCC3)c(O)c2)cc1`, for which the inhibition in experiment [1] was -1.22%; in experiment [2], -2.99%; in experiment [3] it was 0.07%.

Regarding `Cc1cc(N[C@@H](CC(C)C)C(=O)NCc2cccs2)nc(NCCc2ccccc2)n1`, the inhibition was determined as 7.7% in experiment [1], 5.79% in experiment [2] and 5.49% in experiment [3].

Take `c1cc(Cc2ccc(Nc3c4ccccc4nc4ccccc34)cc2)cc(Nc2c3ccccc3nc3ccccc23)c1`: the inhibition in experiment [1] is 5.95%; in experiment [2], 5.85%; in experiment [3], 2.19%.

For `CCNc1cc(C(=O)N[C@@H](Cc2ccccc2)[C@H](O)CNCc2cccc(-n3ccnc3)c2)cc(N2CCCC2=O)c1`, the inhibition was -1.37% in experiment [1], -0.52% in experiment [2] and 1.12% in experiment [3].

Take `Oc1ccc2[nH]c(-c3cccs3)nc2c1CN1CCC(N2CCCC2)CC1`: the inhibition in experiment [1] stood at 3.78%; in experiment [2], 6.78%; in experiment [3], 5.89%.

Regarding `CCOC(=O)c1c(C)noc1Nc1cccc(C)c1C`, the inhibition in experiment [1] was -3.16%; in experiment [2], -1.56%; in experiment [3], -4.02%.

In the case of `CN(C)CCCN(C)C(=O)c1cc2cc(-c3ccccc3)ccc2n1S(=O)(=O)c1ccccc1`, the inhibition in experiment [1] is 5.31%; in experiment [2] it was -2.36%; in experiment [3] it was -0.41%.

Turning to `Cc1ccc2[nH]c3c(c2c1)CC(C(=O)NCCC(C)C)NC31CCN(Cc2ccccc2)CC1` (stereo unspecified), the inhibition was 0.11% in experiment [1], -3.4% in experiment [2] and 0.79% in experiment [3].

Regarding `O=C(Nc1ccccc1Cl)N(Cc1cc(Cl)cc(Cl)c1)CC(O)COc1ccc(Cl)c(F)c1` (stereo unspecified), the inhibition in experiment [1] is 2.94%; in experiment [2], 2.72%; in experiment [3] it was -2.7%.

`CCCc1cccc(OC)c1OCCCON1C(N)=NC(N)=NC1(C)C`: the values for the inhibition in experiment [1], in experiment [2] and in experiment [3] were -2.03%, -0.29% and 0.81%, respectively.

Take `C(=Cc1nc2ccccc2s1)c1ccc2c(c1)OCCO2`: the inhibition in experiment [1] is 0.08%; in experiment [2], 0.45%; in experiment [3] it was -2.03%.

With `O=C1OC2(CN1CC1CCN(Cc3ccc(O)c(Cl)c3)CC1)c1ccccc1-c1ccccc12`, the inhibition in experiment [1] stood at 8.04%; in experiment [2], 6.3%; in experiment [3], 3.94%.

Regarding `COc1ccc(-c2ccc(NC(=O)c3cccc(Cl)c3)cc2)cc1CN1CCN(C)CC1`, the inhibition stood at 6.52% in experiment [1], 4.97% in experiment [2] and 3.15% in experiment [3].

As for `Cc1cc(N[C@@H](CC(C)C)C(=O)Nc2ccccc2)nc(NCCc2ccc(F)cc2)n1`, the values for the inhibition in experiment [1], in experiment [2] and in experiment [3] were 4.85%, 1.97% and 1.72%, respectively.

Consider `CCCNCc1ccc(-c2ccc(CN(Cc3cnc(C)cn3)C(=O)c3nn(-c4ccccc4)nc3C)cc2)nc1`, for which the inhibition in experiment [1] was 2.69%; in experiment [2], 0.9%; in experiment [3] it was -6.47%.

Regarding `Cc1[nH]c(C)c(-c2ccc(OCCSc3ccncc3)cc2)c(=O)c1Br`, the inhibition was 1.9% in experiment [1], -0.1% in experiment [2] and 0.05% in experiment [3].

Consider `FC(F)(F)c1cccc(Nc2nc(-n3ccnc3)nc(-n3ccnc3)n2)c1`, for which the inhibition in experiment [1] was 1.93%; in experiment [2], 0.62%; in experiment [3], 1.05%.

For `O=C(Cc1c[nH]cn1)Nc1cccc(-c2ccc(-c3nc4cc(C(F)(F)F)ccc4[nH]3)cc2)c1`, the inhibition in experiment [1] is 3.54%; in experiment [2], 3.75%; in experiment [3], 1.97%.

`CCc1ccc(OCCCON2C(=N)N=C(N)NC2(C)C)cc1`: the inhibition in experiment [1] is -1.61%; in experiment [2], 1.92%; in experiment [3], 3.21%.

For `Cc1cc(C(=O)Nc2ccc3c(c2)CCN3C2CCN(Cc3ccc(F)cc3Cl)C2)no1` (stereo unspecified), the inhibition in experiment [1] came out at 4.11%; in experiment [2], 3.71%; in experiment [3] it was 3.86%.

For the molecule `Cc1ccc([N+](=O)[O-])cc1NC(=O)N(CC(O)c1ccccc1)C1CCCCC1` (stereo unspecified), the inhibition in experiment [1] came out at 1.93%; in experiment [2], 2.61%; in experiment [3], 2.38%.
